Values joined by “and” are separate entries in the source; they are usually repeats but may differ in a detail not shown here. Identical values can stand only once. The panel holds about 83,000 compounds, 20% with a hit somewhere; the sample as a whole holds those more often.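 Compound tested at a single concentration for 48 hours in 96-well plates; a percent growth value below 10 was scored as active.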 A number with no mark means an inactive call. Active and inactive are the calls of the source.
What was measured:
Assay in all cases: NCI-60 one-dose screen, 48 h (100 = growth as untreated, 0 = no growth, -100 = all killed)
Conditions in all cases: 10 µM unless noted
SK-MEL-2 melanoma = system: SK-MEL-2 melanoma
EKVX NSCLC = system: EKVX NSCLC
SN12C renal = system: SN12C renal
UO-31 renal = system: UO-31 renal
TK-10 renal = system: TK-10 renal
ACHN renal = system: ACHN renal
CAKI-1 renal = system: CAKI-1 renal
A498 renal = system: A498 renal
CCRF-CEM leukemia = system: CCRF-CEM leukemia
MOLT-4 leukemia = system: MOLT-4 leukemia
SR leukemia = system: SR leukemia
RPMI-8226 leukemia = system: RPMI-8226 leukemia
OVCAR-8 ovarian = system: OVCAR-8 ovarian
OVCAR-5 ovarian = system: OVCAR-5 ovarian
OVCAR-4 ovarian = system: OVCAR-4 ovarian
SK-OV-3 ovarian = system: SK-OV-3 ovarian
IGROV1 ovarian = system: IGROV1 ovarian
OVCAR-3 ovarian = system: OVCAR-3 ovarian
HS 578T breast = system: HS 578T breast
NCI/ADR-RES ovarian = system: NCI/ADR-RES ovarian

| Compound | growth (SK-MEL-2 melanoma) | growth (EKVX NSCLC) | growth (SN12C renal) | growth (UO-31 renal) | growth (TK-10 renal) | growth (ACHN renal) | growth (CAKI-1 renal) | growth (A498 renal) | growth (CCRF-CEM leukemia) | growth (MOLT-4 leukemia) | growth (SR leukemia) | growth (RPMI-8226 leukemia) | growth (OVCAR-8 ovarian) | growth (OVCAR-5 ovarian) | growth (OVCAR-4 ovarian) | growth (SK-OV-3 ovarian) | growth (IGROV1 ovarian) | growth (OVCAR-3 ovarian) | growth (HS 578T breast) | growth (NCI/ADR-RES ovarian) |
| --- | --- | --- | --- | --- | --- | --- | --- | --- | --- | --- | --- | --- | --- | --- | --- | --- | --- | --- | --- | --- |
| COc1cc(NC2CCCCC2O)c2nc(-c3ccc(Cl)cc3)ccc2c1 (stereo not given) | 91.5% and 80.4% | 78.3% and 94.4% | 80.1% and 103% | 71.1% and 86.8% | 82.2% and 125% | 84.4% and 87.5% | 46.9% and 61.3% | 101% | 53.7% and 40.2% | 33.4% | -4.63% (active) | 58.3% and 34.2% | 85.5% and 90.1% | 107% and 94.6% | 75.6% and 76.7% | 101% and 105% | 97.2% and 96% | 88.1% and 112% | 85.4% and 138% | 84.5% |
| COc1ccc(/C=N/C2=C(C#N)C(c3ccccc3)c3c(ccc4ccccc34)O2)cc1 (stereo not given) | 49.7% | 32.7% | 48% | 37.5% | 64.4% | 35.3% | 13.9% | -6.08% (active) | 15.2% | 27.3% | 17.5% | -2.96% (active) | 37.6% | 48.8% | 52.3% | 45.3% | 23.5% | -11% (active) | 17.5% | 10.3% |
| CC[C@H](C)[C@H](NC(=O)[C@@H](N)CCC(N)=O)C(=O)N[C@@H](Cc1ccc(O)cc1)C(=O)N[C@@H](CCCCN)C(=O)N[C@@H](CCCCN)C(=O)N[C@@H](Cc1ccc(O)cc1)C(=O)N[C@@H](CCCNC(=N)N)C(=O)N[C@H](C(=O)N[C@@H](Cc1c[nH]c2ccccc12)C(=O)N[C@@H](Cc1ccc(O)cc1)C(=O)N[C@@H](CCCNC(=N)N)C(=O)N[C@@H](CCCCN)C(=O)N[C@@H](C)C(=O)N[C@@H](Cc1c[nH]c2ccccc12)C(=O)N[C@@H](CCCCN)C(=O)N[C@H](C(=O)N[C@@H](CC(C)C)C(=O)NCC(=O)N[C@@H](CCCCN)C(=O)N[C@H](C(N)=O)C(C)C)C(C)C)[C@@H](C)O | 43.3% | -34.5% (active) | 12.4% | 76% | 8.22% (active) | 65.6% | 7.94% (active) | 64.6% | 5.19% (active) | 52.9% | 37.8% | 17.9% | 13% | 56.6% | 73.5% | 42.8% | -33.4% (active) | -1.52% (active) | -13% (active) | -2.5% (active) |
| CCOC(=O)C1=C(C)N=C2SC=C(c3ccc(F)cc3)N2[C@H]1c1cn(-c2ccccc2)nc1-c1ccc(Cl)cc1 | 97.4% | 88.4% | 98.6% | 85.1% | 93.6% | 101% | 84.1% | 89.7% | 95.5% | 78.3% | 88% | 88.4% | 92% | 91.9% | 102% | 87.8% | 96.7% | 114% | 101% | 105% |
| C=C1CCC2C3(C)COC(c4ccc(NC(C)=O)cc4)OC3CCC2(C)C1C/C=C1/C(=O)OCC1O (stereo not given) | 84.4% | 39.6% | 91.6% | 68.3% | 75.3% | 65.8% | 87.7% | 57% | 27.3% | 26.7% | 25.2% | 6.14% (active) | 44.7% | 74.9% | 23.7% | 79.6% | 84.4% | 76.2% | 54% | 36.1% |
| N=C(N)SCc1c2ccccc2c(CSC(=N)N)c2ccccc12 | 79.2% | 76.5% | 53.7% | 80.8% | 98.5% | 51.2% | 61.7% | 89.9% | 6.24% (active) | -5.95% (active) | -11.1% (active) | 46% | 60.7% | 102% | 80.6% | 81.4% | 80.6% | 93.5% | 85.5% | 103% |
| O=C1N=c2ccccc2=C1c1sc(=S)n(C2CC(=O)N(c3ccc(Cl)cc3)C2=O)c1O (stereo not given) | 102% | 101% | 94.9% | 68.5% | 129% | 93.9% | 87.6% | 114% | 83.8% | 97.7% | 36.5% | 103% | 98.6% | 105% | 103% | 103% | 101% | 109% | 98.1% | 102% |
| COc1ccc(/C(C)=C(\c2ccc(OCCN3CCCCCC3)cc2)c2ccc(OC(=O)C3CCCCC3)cc2)cc1 | -78.3% (active) | -25.3% (active) | -87.2% (active) | -96.9% (active) | -79.2% (active) | -88.5% (active) | -34.4% (active) | -3.54% (active) | -31.5% (active) | -13.7% (active) | -20.1% (active) | -55.1% (active) | -47.3% (active) | -24.7% (active) | -28.4% (active) | -70.9% (active) | -49% (active) | -86.9% (active) | -38.3% (active) | -65.2% (active) |
| COc1ccc(CN2CCc3c(Cl)nc(N)nc3C2=O)c(OC)c1 | -30.2% [100 µM] (active) | 5.84% [100 µM] (active) | 17.2% [100 µM] | 27.9% [100 µM] | 22.2% [100 µM] | 32.3% [100 µM] | 23.4% [100 µM] | 35.7% [100 µM] | 3.61% [100 µM] (active) | 13% [100 µM] | 3.87% [100 µM] (active) | 12.7% [100 µM] | 1.04% [100 µM] (active) | 45.1% [100 µM] | 15.2% [100 µM] | 8.93% [100 µM] (active) | -37.3% [100 µM] (active) | -22.4% [100 µM] (active) | 49.9% [100 µM] | 4.29% [100 µM] (active) |
| CCOC(=O)c1c(-c2ccc(C)cc2)c(C#N)c(=O)n(-c2cccc(C(F)(F)F)c2)c1N | 116% | 98.8% | 95.1% | 81.6% | 112% | 96.7% | 91.2% | 106% | 101% | 104% | 102% | 104% | 103% | 93% | 106% | 108% | 107% | 106% | 105% | 109% |
| O=C1Nc2ccccc2/C1=C/c1cccn1CCCCCn1c2ccccc2c(=O)c2ccccc21 | 84% | 71.8% | 97.1% | 49.3% | 93.8% | 55.1% | 65.9% | 108% | 44.9% | 46% | 76.1% | 22.1% | 45.6% | 82.6% | 57.1% | 90.4% | 73% | 70.9% | 90.5% | 60.9% |
| Cc1ccc(-c2nc3nc(-c4ccc(Cl)cc4)nc(N4CCCNCC4)c3o2)cc1 | 103% | 123% | -86% (active) | -78.7% (active) | 29.7% | -98.9% (active) | -92.3% (active) | 95.2% | -72.6% (active) | -71.2% (active) | -44.9% (active) | -48.7% (active) | -58.7% (active) | -98.5% (active) | -83.5% (active) | 117% | -83.8% (active) | -95.5% (active) | -50.8% (active) | -66.9% (active) |

From PubChem BioAssay (NCI)
